Targets with a hit are over-represented here; the source holds about 8,800 in all. About 0.5% of all pairs of compound and target were hits. Unmarked numbers belong to inactive results.
What was measured:
Experiment in all cases: log2 fold change, soluble protein after heating vs DMSO (PISA); higher = thermal stabilisation; K562 lysate, 10 uM; active = over 0.2 and 3.5 SD of the protein, either way, in both replicates (recomputed)
[1] = compound: CCCS(=O)(=O)Nc1ccc(F)c(C(=O)c2c[nH]c3ncc(-c4ccc(Cl)cc4)cc23)c1F [vemurafenib]
Outline: (§1)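 Values give the log-two fold change in thermal stability against solvent controls, from duplicates. Crude K562 extract at 1 mg/mL protein, made by dounce homogenisation in PBS pH 7.4 with 1 mM MgCl2, was treated with 10 μM compound for 30 min. After 3 min heating across 48°C-58°C, aliquots were pooled, adjusted to 0.5% NP-40 at 4°C and centrifuged at 21,000xg for 90 min. The supernatant was measured by TMTpro 16plex LC-MS/MS with channel sums equalised.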

[2] = compound: CCCS(=O)(=O)Nc1ccc(F)c(C(=O)c2c[nH]c3ncc(Cl)cc23)c1F
Outline: as §1

[3] = compound: CCN(CCCOc1ccc2c(Nc3cc(CC(=O)Nc4cccc(F)c4)[nH]n3)ncnc2c1)CCOP(=O)(O)O [barasertib]
Outline: as §1

[4] = compound: CC[C@@H]1C(=O)N(C)c2cnc(Nc3ccc(C(=O)NC4CCN(C)CC4)cc3OC)nc2N1C1CCCC1
Outline: as §1

[5] = compound: CC[C@@H]1C(=O)N(C)c2cnc(Nc3ccc(C(=O)N[C@H]4CC[C@H](N5CCN(CC6CC6)CC5)CC4)cc3OC)nc2N1C(C)C [volasertib]
Outline: as §1

[6] = compound: CCn1c(C(=O)N(C2CC2)C2CC2)cc2c3c(ncn3C)c(Nc3cc(C)n(C)n3)nc21
Outline: as §1

[7] = compound: CCn1cc(-c2ccnc3[nH]c(-c4cccc(CN(C)C)c4)cc23)c(-c2ccc(NC(=O)N(C)C)cc2)n1
Outline: as §1

[8] = compound: CN1CCC(CNc2ccc3ncc(-c4cccc(OC(F)(F)F)c4)n3n2)CC1
Outline: as §1

[9] = compound: CN1CCN(CCOc2cc(OC3CCOCC3)c3c(Nc4c(Cl)ccc5c4OCO5)ncnc3c2)CC1 [saracatinib]
Outline: as §1

[10] = compound: CN1CCN(c2nc(C3=C(c4c[nH]c5ccccc45)C(=O)NC3=O)c3ccccc3n2)CC1 [sotrastaurin]
Outline: as §1

[11] = compound: CN1CC[C@H](c2c(O)cc(O)c3c(=O)cc(-c4ccccc4Cl)oc23)[C@H](O)C1 [alvocidib]
Outline: as §1

[12] = compound: CN1CCc2c(c3ccccc3n2Cc2ccc(C(=O)NO)cc2)C1 [Tubastatin A]
Outline: as §1

[13] = compound: CNC(=O)C1=CC=CC=C1NC2=NC(=NC=C2Cl)NC3=C(C=C(C=C3)N4CCOCC4)OC
Outline: as §1

[14] = compound: CNC(=O)c1ccc(Nc2ncc(C(F)(F)F)c(NCc3nccnc3N(C)S(C)(=O)=O)n2)cc1 [defactinib]
Outline: as §1

[15] = compound: CNc1nc(-c2ccc3c(N)n[nH]c3c2)cc(N2C[C@@H](C(=O)NC3CCCCC3)CC[C@H]2C)n1
Outline: as §1

[16] = compound: COC(=O)N[C@@H](C)CNc1nccc(-c2cn(C(C)C)nc2-c2cc(Cl)cc(NS(C)(=O)=O)c2F)n1 [encorafenib]
Outline: as §1

[17] = compound: COC(=O)[C@H](CCSC)NC(=O)C1=C(C=C(C=C1)NC[C@H](CS)N)C2=CC=CC=C2
Outline: as §1

[18] = compound: COc1cc(Nc2ncc3c(n2)-c2ccc(Cl)cc2C(c2c(F)cccc2OC)=NC3)ccc1C(=O)O [alisertib]
Outline: as §1

[19] = compound: COc1cc2nc(-c3cc(F)ccc3O)nc(N[C@@H]3CNC[C@H]3C(C)(C)O)c2cc1OC
Outline: as §1

[20] = compound: COc1cc2ncnc(Nc3ccc(F)c(Cl)c3)c2cc1OCCCN1CCOCC1 [gefitinib]
Outline: as §1

UniProt Q13111, sequence (Q13111 whole entry, looked up): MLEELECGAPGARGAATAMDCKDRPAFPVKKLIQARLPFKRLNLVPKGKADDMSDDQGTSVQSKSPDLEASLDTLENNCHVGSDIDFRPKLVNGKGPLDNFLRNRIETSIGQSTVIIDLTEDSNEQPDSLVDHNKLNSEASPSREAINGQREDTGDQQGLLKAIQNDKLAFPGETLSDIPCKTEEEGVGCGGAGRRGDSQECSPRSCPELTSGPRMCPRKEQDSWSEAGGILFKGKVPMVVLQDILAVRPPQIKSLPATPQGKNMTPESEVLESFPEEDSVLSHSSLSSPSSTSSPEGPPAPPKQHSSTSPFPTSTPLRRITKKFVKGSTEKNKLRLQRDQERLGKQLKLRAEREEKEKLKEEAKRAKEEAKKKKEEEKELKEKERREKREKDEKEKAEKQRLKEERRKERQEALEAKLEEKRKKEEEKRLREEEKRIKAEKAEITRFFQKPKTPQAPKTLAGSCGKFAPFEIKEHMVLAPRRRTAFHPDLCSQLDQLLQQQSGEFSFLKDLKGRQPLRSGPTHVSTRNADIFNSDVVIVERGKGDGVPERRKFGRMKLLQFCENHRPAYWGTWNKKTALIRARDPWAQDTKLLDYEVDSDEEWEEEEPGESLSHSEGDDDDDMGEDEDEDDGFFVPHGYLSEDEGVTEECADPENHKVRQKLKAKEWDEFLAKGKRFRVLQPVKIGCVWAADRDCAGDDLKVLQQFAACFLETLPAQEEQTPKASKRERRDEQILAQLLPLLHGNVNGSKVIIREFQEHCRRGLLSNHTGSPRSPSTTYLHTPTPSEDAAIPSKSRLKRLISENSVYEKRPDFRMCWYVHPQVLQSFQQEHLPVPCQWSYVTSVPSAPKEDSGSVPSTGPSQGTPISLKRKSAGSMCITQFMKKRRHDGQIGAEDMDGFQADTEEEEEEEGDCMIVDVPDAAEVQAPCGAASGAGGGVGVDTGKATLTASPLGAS
UniProt Q9BXL7, sequence (Q9BXL7 whole entry, looked up): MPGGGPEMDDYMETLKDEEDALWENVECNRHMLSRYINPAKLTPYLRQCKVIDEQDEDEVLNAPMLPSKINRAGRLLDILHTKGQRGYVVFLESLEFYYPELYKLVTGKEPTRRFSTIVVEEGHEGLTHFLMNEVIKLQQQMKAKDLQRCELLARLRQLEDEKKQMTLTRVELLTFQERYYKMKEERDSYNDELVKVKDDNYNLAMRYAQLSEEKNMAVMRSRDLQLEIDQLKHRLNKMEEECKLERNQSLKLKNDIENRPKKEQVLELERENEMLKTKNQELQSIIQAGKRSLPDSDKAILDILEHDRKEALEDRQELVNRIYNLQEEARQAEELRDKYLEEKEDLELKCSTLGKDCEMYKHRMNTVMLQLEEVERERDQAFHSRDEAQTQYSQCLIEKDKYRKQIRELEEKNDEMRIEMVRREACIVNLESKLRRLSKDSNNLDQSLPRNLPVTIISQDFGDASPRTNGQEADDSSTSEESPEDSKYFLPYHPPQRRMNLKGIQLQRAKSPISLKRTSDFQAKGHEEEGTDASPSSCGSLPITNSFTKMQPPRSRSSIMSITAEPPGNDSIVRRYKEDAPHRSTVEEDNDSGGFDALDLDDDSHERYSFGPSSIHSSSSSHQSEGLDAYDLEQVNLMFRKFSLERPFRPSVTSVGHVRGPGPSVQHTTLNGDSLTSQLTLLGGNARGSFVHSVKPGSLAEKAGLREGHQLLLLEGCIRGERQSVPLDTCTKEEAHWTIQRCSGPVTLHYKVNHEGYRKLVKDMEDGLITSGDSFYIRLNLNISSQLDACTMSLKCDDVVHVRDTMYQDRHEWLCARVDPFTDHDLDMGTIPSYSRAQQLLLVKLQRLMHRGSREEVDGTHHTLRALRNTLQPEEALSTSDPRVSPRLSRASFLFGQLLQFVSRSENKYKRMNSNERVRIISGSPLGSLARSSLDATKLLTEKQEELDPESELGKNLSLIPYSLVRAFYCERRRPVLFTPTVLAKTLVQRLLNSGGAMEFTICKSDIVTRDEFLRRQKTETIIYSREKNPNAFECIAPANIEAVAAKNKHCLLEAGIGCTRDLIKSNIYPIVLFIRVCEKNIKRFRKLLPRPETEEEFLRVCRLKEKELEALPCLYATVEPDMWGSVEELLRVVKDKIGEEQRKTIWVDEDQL
UniProt P55212, sequence (P55212 whole entry, looked up): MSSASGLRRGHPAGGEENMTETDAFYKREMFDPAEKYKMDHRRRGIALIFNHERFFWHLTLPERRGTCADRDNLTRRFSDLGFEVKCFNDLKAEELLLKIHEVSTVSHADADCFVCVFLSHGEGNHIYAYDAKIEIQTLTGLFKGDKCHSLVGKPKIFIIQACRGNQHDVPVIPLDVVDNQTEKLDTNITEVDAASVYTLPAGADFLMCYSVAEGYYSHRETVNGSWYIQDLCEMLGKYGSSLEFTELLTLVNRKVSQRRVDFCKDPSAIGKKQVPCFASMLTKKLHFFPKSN
UniProt Q96A33, sequence (Q96A33 whole entry, looked up): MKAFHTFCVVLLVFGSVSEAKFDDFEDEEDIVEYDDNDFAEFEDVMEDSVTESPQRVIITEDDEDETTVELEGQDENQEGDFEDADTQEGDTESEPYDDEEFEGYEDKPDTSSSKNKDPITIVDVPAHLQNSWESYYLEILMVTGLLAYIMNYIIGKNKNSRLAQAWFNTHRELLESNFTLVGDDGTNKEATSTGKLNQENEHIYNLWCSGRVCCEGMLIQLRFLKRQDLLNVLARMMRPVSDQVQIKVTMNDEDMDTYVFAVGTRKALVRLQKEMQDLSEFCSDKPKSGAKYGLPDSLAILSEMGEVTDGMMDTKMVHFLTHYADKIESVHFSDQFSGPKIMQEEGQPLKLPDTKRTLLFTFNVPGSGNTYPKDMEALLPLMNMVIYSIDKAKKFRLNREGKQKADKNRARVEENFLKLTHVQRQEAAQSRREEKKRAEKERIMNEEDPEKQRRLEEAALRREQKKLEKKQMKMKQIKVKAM
UniProt P27824, sequence (P27824 whole entry, looked up): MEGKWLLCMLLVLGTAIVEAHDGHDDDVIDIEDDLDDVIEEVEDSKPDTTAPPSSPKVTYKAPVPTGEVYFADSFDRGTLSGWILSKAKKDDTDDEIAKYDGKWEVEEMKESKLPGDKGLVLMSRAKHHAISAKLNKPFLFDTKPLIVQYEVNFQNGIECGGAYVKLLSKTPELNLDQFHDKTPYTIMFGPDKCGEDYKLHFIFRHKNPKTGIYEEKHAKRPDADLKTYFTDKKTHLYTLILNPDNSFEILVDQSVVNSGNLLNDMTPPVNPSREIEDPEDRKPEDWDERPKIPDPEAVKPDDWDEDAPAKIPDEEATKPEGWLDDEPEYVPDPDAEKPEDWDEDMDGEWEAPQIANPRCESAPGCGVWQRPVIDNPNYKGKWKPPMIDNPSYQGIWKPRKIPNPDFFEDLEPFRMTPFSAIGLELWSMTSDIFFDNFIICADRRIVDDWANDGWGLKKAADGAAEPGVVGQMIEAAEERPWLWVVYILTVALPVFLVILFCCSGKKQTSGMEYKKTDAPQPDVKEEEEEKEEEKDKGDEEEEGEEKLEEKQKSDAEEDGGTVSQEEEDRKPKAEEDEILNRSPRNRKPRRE
UniProt P50750, sequence (P50750 whole entry, looked up): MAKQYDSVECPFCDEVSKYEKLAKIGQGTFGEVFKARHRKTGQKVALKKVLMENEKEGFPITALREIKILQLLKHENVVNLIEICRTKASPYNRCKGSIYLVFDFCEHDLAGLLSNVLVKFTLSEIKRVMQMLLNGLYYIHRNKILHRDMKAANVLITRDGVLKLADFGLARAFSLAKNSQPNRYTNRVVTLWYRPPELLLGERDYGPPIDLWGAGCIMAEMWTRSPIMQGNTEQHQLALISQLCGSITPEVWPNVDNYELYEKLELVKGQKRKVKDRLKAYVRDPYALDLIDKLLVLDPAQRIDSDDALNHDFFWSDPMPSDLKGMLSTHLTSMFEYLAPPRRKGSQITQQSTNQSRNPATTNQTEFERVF
UniProt Q86WA6, sequence (Q86WA6 whole entry, looked up): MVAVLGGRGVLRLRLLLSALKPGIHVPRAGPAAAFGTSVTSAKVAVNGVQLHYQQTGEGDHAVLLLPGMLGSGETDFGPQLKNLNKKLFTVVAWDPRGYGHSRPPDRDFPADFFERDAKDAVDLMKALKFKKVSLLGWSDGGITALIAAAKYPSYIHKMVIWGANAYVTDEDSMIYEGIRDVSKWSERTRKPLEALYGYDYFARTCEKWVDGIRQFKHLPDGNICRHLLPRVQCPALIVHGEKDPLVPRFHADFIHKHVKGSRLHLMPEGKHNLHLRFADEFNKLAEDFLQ
UniProt P18859, sequence (P18859 whole entry, looked up): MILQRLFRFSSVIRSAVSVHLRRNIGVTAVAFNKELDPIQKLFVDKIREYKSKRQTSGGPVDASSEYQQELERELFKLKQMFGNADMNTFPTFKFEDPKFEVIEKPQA
UniProt P24863, sequence (P24863 whole entry, looked up): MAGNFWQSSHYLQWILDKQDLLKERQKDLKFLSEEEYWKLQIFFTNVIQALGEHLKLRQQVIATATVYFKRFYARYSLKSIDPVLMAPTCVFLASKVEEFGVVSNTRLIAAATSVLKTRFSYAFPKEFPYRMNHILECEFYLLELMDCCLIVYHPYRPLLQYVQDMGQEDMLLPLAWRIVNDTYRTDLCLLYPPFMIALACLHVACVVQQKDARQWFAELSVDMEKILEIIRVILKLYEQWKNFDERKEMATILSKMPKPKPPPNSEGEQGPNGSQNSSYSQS
UniProt Q8WYN0, sequence (Q8WYN0 whole entry, looked up): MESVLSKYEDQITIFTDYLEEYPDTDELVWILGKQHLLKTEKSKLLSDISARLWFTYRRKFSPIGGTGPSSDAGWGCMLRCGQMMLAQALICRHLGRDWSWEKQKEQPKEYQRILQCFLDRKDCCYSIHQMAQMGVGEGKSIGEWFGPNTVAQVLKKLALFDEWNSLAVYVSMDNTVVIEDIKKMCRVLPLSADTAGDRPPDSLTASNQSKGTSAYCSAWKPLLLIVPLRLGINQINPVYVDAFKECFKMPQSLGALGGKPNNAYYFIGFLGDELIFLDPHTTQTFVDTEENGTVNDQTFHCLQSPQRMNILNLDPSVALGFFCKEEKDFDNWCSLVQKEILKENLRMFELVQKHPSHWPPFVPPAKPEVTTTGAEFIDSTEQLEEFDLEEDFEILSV

| Target | log2 fold change [1] | log2 fold change [2] | log2 fold change [3] | log2 fold change [4] | log2 fold change [5] | log2 fold change [6] | log2 fold change [7] | log2 fold change [8] | log2 fold change [9] | log2 fold change [10] | log2 fold change [11] | log2 fold change [12] | log2 fold change [13] | log2 fold change [14] | log2 fold change [15] | log2 fold change [16] | log2 fold change [17] | log2 fold change [18] | log2 fold change [19] | log2 fold change [20] |
| --- | --- | --- | --- | --- | --- | --- | --- | --- | --- | --- | --- | --- | --- | --- | --- | --- | --- | --- | --- | --- |
| CASP6 (UniProt P55212) | 0.006 | -0.012 | -0.071 | 0.018 | -0.017 | 0.025 | 0.242 | 0.013 | -0.004 | -0.016 | -0.011 | -0.003 | 0.067 | 0.039 | -0.046 | -0.015 | -0.026 | 0.023 | -0.029 | 0.061 |
| CARD11 (UniProt Q9BXL7) | 0.088 | 0.012 | -0.075 | -0.087 | -0.071 | 0.082 | -0.024 | -0.014 | 0.063 | 0.002 | 0.073 | -0.023 | 0.022 | -0.005 | -0.029 | -0.021 | 0.072 | -0.028 | 0.025 | 0.014 |
| BPHL (UniProt Q86WA6) | -0.13 | 0.013 | 0.058 | 0.015 | 0 | 0.069 | 0.063 | 0 | -0.058 | 0.084 | 0.004 | -0.006 | -0.048 | 0.036 | -0.137 | -0.002 | 0.004 | 0.085 | -0.028 | 0.009 |
| CDK9 isoform 2 (UniProt P50750) | -0.117 | -0.064 | -0.025 | 0.009 | 0.002 | 0.175 | -0.203 | 0.079 | 0.005 | 0.34 (active) | 0.578 (active) | -0.042 | 0.024 | 0.392 (active) | 0.016 | -0.008 | -0.033 | -0.003 | 0.191 | 0.008 |
| CDK13 (UniProt Q14004) | -0.124 | -0.031 | -0.061 | 0.002 | -0.123 | 0.106 | -0.09 | 0.04 | 0.074 | -0.036 | 0.287 (active) | -0.1 | -0.044 | 0.139 | -0.184 | -0.005 | -0.033 | 0.043 | 0.078 | 0.007 |
| CCDC47 (UniProt Q96A33) | 0.011 | 0.032 | 0.002 | 0.024 | 0.014 | 0.018 | -0.02 | -0.09 | -0.003 | 0.007 | 0.009 | 0.016 | -0.015 | 0.004 | -0.028 | -0.045 | -0.037 | 0.037 | -0.035 | -0.011 |
| CCNC (UniProt P24863) | 0.22 | 0.046 | -0.026 | -0.017 | -0.079 | 0.029 | -0.211 | 0.135 | -0.001 | -0.062 | 0.182 | -0.079 | -0.018 | -0.073 | -0.052 | 0.041 | 0.039 | 0.009 | -0.05 | 0.017 |
| ATP5PF isoform 2 (UniProt P18859) | 0.083 | -0.023 | 0.064 | 0.076 | 0.133 | 0.076 | 0.663 (active) | -0.205 | -0.024 | -0.067 | 0.203 | 0.146 | 0.042 | 0.071 | -0.022 | 0.014 | -0.061 | -0.005 | 0.01 | -0.173 |
| ATP9B (UniProt O43861) | -0.046 | 0.02 | -0.024 | -0.081 | -0.051 | -0.015 | -0.07 | 0.189 | 0.046 | -0.071 | -0.076 | 0.048 | 0.044 | -0.117 | -0.018 | 0.068 | 0.012 | -0.081 | 0.16 | -0.015 |
| ATG4A (UniProt Q8WYN0) | -0.045 | 0.033 | 0.012 | -0.047 | -0.015 | 0.008 | 0.027 | -0.045 | 0.034 | -0.043 | 0 | -0.104 | 0.042 | 0.036 | 0.01 | 0.037 | -0.087 | -0.016 | -0.001 | 0.052 |
| CANX isoform 2 (UniProt P27824) | 0.015 | -0.012 | -0.015 | 0.061 | 0.033 | -0.014 | -0.074 | 0.034 | 0.001 | 0.036 | -0.024 | 0.05 | -0.006 | 0.002 | -0.003 | 0.027 | -0.015 | -0.008 | 0.023 | 0.008 |
| CHAF1A (UniProt Q13111) | 0.005 | 0.005 | 0.006 | 0.029 | 0.003 | -0.009 | 0.029 | 0.004 | 0.038 | -0.016 | -0.003 | -0.089 | -0.019 | 0.02 | 0.038 | 0.003 | 0.063 | -0.107 | -0.01 | -0.065 |
